# Experimental data reported in PMC5540273 (PLoS ONE, 2017).
# Tests used:
# Conditions in all cases: concentration: 1 μM, replicates: in singlicate; n = 1
# [1] = test system: T1, RSK2(Kin.Dom.1-N-terminal)
# T1 construct: gene RPS6KA3
# [2] = test system: T2, RSK2(Kin.Dom.2-C-terminal)
# T2 construct: gene RPS6KA3
# [3] = test system: T3, RSK3(Kin.Dom.1-N-terminal)
# T3 construct: gene RPS6KA2
# [4] = test system: T4, RSK3(Kin.Dom.2-C-terminal)
# T4 construct: gene RPS6KA2
# [5] = test system: T5, RSK4(Kin.Dom.1-N-terminal)
# T5 construct: gene RPS6KA6
# [6] = test system: T6, RSK4(Kin.Dom.2-C-terminal)
# T6 construct: gene RPS6KA6
# [7] = test system: S6K1
# [8] = test system: SBK1
# [9] = test system: SGK2
# [10] = test system: SGK3
# [11] = test system: SGK
# [12] = test system: SIK2
# [13] = test system: SIK
# [14] = test system: SLK
# [15] = test system: T7, SNARK
# T7 construct: gene NUAK2
# [16] = test system: SNRK
# [17] = test system: SRC
# [18] = test system: SRMS
# [19] = test system: SRPK1
# [20] = test system: SRPK2
# 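Also: KINOMEscan kinase panel screen.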
SMILES,%Inh [1] [%],%Inh [2] [%],%Inh [3] [%],%Inh [4] [%],%Inh [5] [%],%Inh [6] [%],%Inh [7] [%],%Inh [8] [%],%Inh [9] [%],%Inh [10] [%],%Inh [11] [%],%Inh [12] [%],%Inh [13] [%],%Inh [14] [%],%Inh [15] [%],%Inh [16] [%],%Inh [17] [%],%Inh [18] [%],%Inh [19] [%],%Inh [20] [%]
NCC(NC(=O)c1cc(-c2cn[nH]c2)c(-c2ccnc3[nH]ccc23)s1)c1ccccc1.O=C(O)C(F)(F)F.O=C(O)C(F)(F)F (centres unmarked) [GSK1325775],35,6,7,0,21,8,53,84,79,81,74,0,0,0,92.2,0,0,0,81,22
CC(=O)Nc1ccc(COc2ccc(Nc3ccnc4cc(-c5ccccn5)ccc34)cc2)cc1.Cl [GW440148],0,6,3,11,0,26,0,0,0,8,0,0,4,0,15,0,29,88,46,12
O=c1cc(N2CCOCC2)nc2n(Cc3cccc4ccccc34)ccn12 [GSK2333389],0,0,2,0,0,8,0,14,0,0,0,0,0,0,0,0,0,0,29,0
NS(=O)(=O)CCc1cccc(Nc2nccc(-c3c(-c4cccc(NC(=O)c5c(F)cccc5F)c4)nn4ccccc34)n2)c1 [GSK336735],15,0,45,0,0,2,20,27,0,3,0,37,94.7,97.7,86,0,97.8,98.8,62,0
CN(C1=C(c2ccccc2)C(=O)NC1=O)c1ccccc1 [SB-334860],4,23,14,0,0,8,2,2,0,16,0,5,7,10,23,0,5,0,10,0
Cc1nnc(-c2ccc3ncc(-c4ccc(S(C)=O)cc4)n3c2)o1 (centres unmarked),7,4,0,31,0,19,0,0,13,0,0,0,9,14,0,2,0,0,0,0
O=c1cc(N2CCOCC2)nc2n(Cc3cccc(Cl)c3Cl)c(C3CC3)nn12 [GSK2358994],0,18,0,17,0,21,15,0,20,0,30,0,0,46,0,0,22,0,17,0
Cn1cc(-c2ccc3c(c2)CCN3C(=O)Cc2ccccc2Cl)c2c(N)ncnc21 [GSK2608885],0,23,87,12,0,18,14,25,0,3,0,52,96.4,99.2,89,0,99.1,98.4,56,0
Cc1nnc(-c2ccc3occ(-c4ccc(C(C)O)cc4)c3c2)o1 (centres unmarked),3,0,0,3,19,7,0,0,0,0,1,18,10,14,2,9,18,2,0,2
CC(C)Oc1ccc2c(-c3ccnc(Nc4ccc(N5CCN(C)CC5)cc4)n3)cnn2n1 [GW696155],44,28,7,77,0,95.1,44,88,52,58,88,83,79,10,99.6,23,66,0,85,54
NS(=O)(=O)c1cccc(-c2ccc3nccc(-c4cccc(S(N)(=O)=O)c4)c3c2)c1 [GW867253],31,56,0,11,12,30,16,0,0,0,9,1,0,0,0,0,0,27,0,0
O=C(NCCNc1ccnc(Nc2ccc(F)cc2)n1)c1cc2ccccc2s1 [GSK1379874],0,0,0,0,0,1,0,0,0,0,0,0,0,17,0,0,0,0,3,19
Cc1cccc(-c2nc(-c3ccc(S(C)(=O)=O)cc3)sc2-c2ccncc2)c1,0,25,0,4,30,15,12,1,0,12,0,0,12,26,2,17,8,0,15,0
O=C(NCCNc1ccnc(Nc2ccc(F)cc2)n1)Nc1ccccc1F [GSK1379880],0,0,0,0,0,2,9,41,0,0,0,0,0,11,0,0,6,0,5,0
COc1ccc(Nc2ncc(C#N)c(Nc3ccccc3C(N)=O)n2)cc1N1CCN(C)CC1.Cl [GSK1558669],100,7,99.7,11,100,50,99.9,93.9,58,95.3,87,96.4,98.7,100,99.8,85,100,99.5,99.9,66
O=C(Nc1cccc(-c2nn3ncccc3c2-c2ccnc(Nc3cccc(C(F)(F)F)c3)n2)c1)c1c(F)cccc1F [GSK299495],22,0,31,5,0,0,0,11,2,0,1,0,0,81,0,0,56,21,0,16
